According to PubChem BioAssay (NCATS):
Unmarked numbers belong to inactive results. Inconclusive results are not listed. Where a call stands in place of a potency, no number is given. Calls of active or inactive are those of the source. Unless noted, the call rests on the fitted dose curve; in most records, active means well fitted curve in the direction sought with a large enough effect; inconclusive means small, poorly fitted or top-dose-only effect, or another doubt; inactive means no such curve, though single readings can be large; an effect the other way counts as inactive or inconclusive.

Columns and labels:
[1] = biological target: T1, Hexokinase-4 (Homo sapiens) + Glucokinase regulatory protein (Homo sapiens) (UniProt P35557+Q14397); assay: qHTS assay for inhibitors of recombinant human GCK-GKRP interaction: Diaphorase-coupled assay (AID 743205)
Method in brief: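 Inhibitors of the GCK–GKRP complex relieve GKRP suppression of GCK, detected through a G6PDH–diaphorase cascade reducing resazurin. Human GST-GCK and FLAG-GKRP are used at 10 nM with 5 mM glucose and 0.4 mM ATP.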

[2] = biological target: T1, Hexokinase-4 (Homo sapiens) + Glucokinase regulatory protein (Homo sapiens); assay: qHTS assay for inhibitors of recombinant human GCK-GKRP interaction: ADP-Glo assay (AID 743206)
Method in brief: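 GST-GCK and FLAG-GKRP (15 nM each in the dispensed mix, with 2 uM S6P) react with 0.4 mM ATP and 5 mM glucose (final) in Hepes pH 7.6 for 60 min at room temperature. ADP is measured by ADP-Glo luminescence.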

[3] = biological target: T1, Hexokinase-4 (Homo sapiens) + Glucokinase regulatory protein (Homo sapiens); assay: qHTS assay for inhibitors of recombinant human GCK-GKRP interaction: HTRF assay (AID 743207)
Method in brief: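 Steps: dispense GCK–GKRP complex (5 nM each, GST- and FLAG-tagged) with 2 uM S6P; pin in compounds; add XL665/Eu-cryptate-labelled antibodies; incubate 60 min at room temperature; read time-resolved FRET at 665 and 615 nm.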

[4] = qHTS Assay for Identifying Gametocytocidal Compounds (AID 743244);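 further: actives lower the fluorescent signal which means gametocytes are killed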; settings: P. falciparum 3D7 stage III-V gametocytes, alamarBlue, 72 h; max response: active compounds read low
Method in brief: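 Using 20,000 stage III–V 3D7 gametocytes per well, compounds were incubated 72 h under 37 °C/5% CO2. Viability was then assessed by 24 h alamarBlue reduction, measured fluorometrically at 525/598 nm.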

[5] = qHTS assay for cell viability of HEK293 cells (AID 743288); settings: ATP luminescence (CellTiter-Glo), 18 h; max response: active compounds read low; further: nearly all actives have a fitted effect of over 50% in size
Method in brief: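 The Tox21 protocol used parental HEK293 cells treated for 18 h at 37 C with compounds delivered by pintool; ATP-coupled luminescence after 30 min at room temperature gave viability.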

[6] = qHTS assay for cell viability of the p53RE-bla HCT-116 cell line (AID 743292); further: nearly all actives have a fitted effect of over 55% in size
Method in brief: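 Compound-exposed HCT-116 (p53RE-bla) cells, 4,000 per well, were kept 16 h at 37 C following a 5 h preincubation. Cell number was estimated from total ATP by CellTiter-Glo luminescence read after 30 min at room temperature.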

[7] = qHTS assay for measurement of the activity of small molecule inhibitors on Zika virus induced Caspase-3 activity in human astrocytoma cells (AID 1224859)
Method in brief: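 Inhibition of Zika-induced caspase-3/7 activity: SNB-19 cells, 1 h compound pretreatment, ZIKV 2 FFU/cell for 6 h at 37 C, Caspase-Glo luminescence read-out.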

[8] = Natriuretic polypeptide receptor (hNpr1) antagonism - Pilot counterscreen GloSensor control cell line (AID 1347045; calls by dose curve; further: potency means the concentration at half of the fitted maximal effect)
Method in brief: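 Luminescence was read before and 20 min after adding 50 uM SNP, which stimulates soluble guanylyl cyclase. The HEK293 cells expressing the GloSensor cGMP sensor had been preloaded with 2% reagent for 2 h and treated with compound.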

[9] = biological target: Atrial natriuretic peptide receptor 1 (Homo sapiens) (UniProt P16066); assay: Natriuretic polypeptide receptor (hNpr1) antagonism - Pilot screen (AID 1347049; calls by dose curve;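 further: agonist-evoked cGMP luminescence read 20 min after hNppA addition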; further: potency means the concentration at half of the fitted maximal effect)
Method in brief: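 HEK293 cells co-expressing hNpr1 and the GloSensor pGS-40F cGMP luciferase sensor were preloaded with 2% GloSensor reagent for 2 h. Compounds were added for 30 min at room temperature, then cells were stimulated with 0.1 nM hNppA for 20 min before luminescence readout.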

[10] = biological target: Atrial natriuretic peptide receptor 2 (Homo sapiens) (UniProt P20594); assay: Natriuretic polypeptide receptor (hNpr2) antagonism - Pilot subtype selectivity assay (AID 1347050; calls by dose curve; further: potency means the concentration at half of the fitted maximal effect)
Method in brief: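 cGMP-sensor HEK293/hNpr2 cells; 2% GloSensor reagent 2 h RT; compounds 30 min; baseline luminescence read; 1 nM hNppC agonist 20 min RT; final luminescence read by CCD camera. Antagonism = reduced post-agonist signal.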

Atrial natriuretic peptide receptor 2 (Homo sapiens), sequence (P20594 whole entry, looked up): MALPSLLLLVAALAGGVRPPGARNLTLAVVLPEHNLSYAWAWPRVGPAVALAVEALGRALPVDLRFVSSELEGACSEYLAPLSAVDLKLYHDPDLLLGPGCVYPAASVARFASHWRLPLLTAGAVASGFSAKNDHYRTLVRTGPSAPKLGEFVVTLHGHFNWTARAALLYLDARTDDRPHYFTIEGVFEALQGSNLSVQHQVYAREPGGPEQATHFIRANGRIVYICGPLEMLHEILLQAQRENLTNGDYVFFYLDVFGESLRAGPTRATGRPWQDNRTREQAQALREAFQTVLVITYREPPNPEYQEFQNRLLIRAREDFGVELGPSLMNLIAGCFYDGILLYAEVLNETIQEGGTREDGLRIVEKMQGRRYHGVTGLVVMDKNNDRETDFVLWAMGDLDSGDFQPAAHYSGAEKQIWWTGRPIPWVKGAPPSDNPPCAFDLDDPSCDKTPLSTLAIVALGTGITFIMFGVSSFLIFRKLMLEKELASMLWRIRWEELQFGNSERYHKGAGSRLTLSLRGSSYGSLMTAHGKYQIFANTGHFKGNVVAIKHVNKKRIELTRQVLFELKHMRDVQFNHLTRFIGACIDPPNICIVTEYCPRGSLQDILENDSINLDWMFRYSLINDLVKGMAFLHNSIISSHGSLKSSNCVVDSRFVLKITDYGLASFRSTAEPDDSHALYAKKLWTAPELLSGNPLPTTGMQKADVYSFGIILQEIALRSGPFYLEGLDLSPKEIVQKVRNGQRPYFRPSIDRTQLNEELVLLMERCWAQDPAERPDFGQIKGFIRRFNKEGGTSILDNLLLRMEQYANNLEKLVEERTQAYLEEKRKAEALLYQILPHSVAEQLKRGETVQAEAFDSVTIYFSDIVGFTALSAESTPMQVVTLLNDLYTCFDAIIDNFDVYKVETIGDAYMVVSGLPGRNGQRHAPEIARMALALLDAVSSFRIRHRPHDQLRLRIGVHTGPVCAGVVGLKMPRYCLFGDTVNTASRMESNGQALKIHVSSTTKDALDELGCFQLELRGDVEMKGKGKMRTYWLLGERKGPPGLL
Atrial natriuretic peptide receptor 1 (Homo sapiens), sequence (P16066 whole entry, looked up): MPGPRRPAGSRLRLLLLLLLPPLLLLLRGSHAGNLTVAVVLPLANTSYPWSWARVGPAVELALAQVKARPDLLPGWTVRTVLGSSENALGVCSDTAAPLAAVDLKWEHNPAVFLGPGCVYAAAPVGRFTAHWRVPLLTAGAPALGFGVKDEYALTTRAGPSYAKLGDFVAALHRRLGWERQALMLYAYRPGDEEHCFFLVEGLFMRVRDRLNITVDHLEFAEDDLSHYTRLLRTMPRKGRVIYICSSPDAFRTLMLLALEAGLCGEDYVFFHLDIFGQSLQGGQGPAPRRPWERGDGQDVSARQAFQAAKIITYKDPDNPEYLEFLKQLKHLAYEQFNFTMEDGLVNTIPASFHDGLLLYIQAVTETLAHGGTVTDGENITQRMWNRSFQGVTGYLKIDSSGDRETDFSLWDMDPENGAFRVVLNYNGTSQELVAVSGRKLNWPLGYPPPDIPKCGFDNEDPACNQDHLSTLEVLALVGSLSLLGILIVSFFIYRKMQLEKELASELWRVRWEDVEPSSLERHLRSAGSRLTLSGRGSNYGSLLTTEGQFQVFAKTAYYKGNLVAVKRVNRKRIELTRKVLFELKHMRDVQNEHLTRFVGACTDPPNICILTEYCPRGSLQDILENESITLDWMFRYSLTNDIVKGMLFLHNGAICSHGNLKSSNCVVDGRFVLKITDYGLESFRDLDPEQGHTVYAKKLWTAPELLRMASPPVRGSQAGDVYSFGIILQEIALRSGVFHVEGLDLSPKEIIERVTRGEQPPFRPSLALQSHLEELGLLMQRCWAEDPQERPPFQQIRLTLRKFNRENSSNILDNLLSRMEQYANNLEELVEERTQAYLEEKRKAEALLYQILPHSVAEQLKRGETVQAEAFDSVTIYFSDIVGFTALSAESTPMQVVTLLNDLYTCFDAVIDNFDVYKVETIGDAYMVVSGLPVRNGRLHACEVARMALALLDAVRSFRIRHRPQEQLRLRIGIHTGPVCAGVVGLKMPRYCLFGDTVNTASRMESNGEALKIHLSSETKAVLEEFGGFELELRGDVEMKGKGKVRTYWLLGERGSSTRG
T1 sequence (P35557 whole entry, looked up): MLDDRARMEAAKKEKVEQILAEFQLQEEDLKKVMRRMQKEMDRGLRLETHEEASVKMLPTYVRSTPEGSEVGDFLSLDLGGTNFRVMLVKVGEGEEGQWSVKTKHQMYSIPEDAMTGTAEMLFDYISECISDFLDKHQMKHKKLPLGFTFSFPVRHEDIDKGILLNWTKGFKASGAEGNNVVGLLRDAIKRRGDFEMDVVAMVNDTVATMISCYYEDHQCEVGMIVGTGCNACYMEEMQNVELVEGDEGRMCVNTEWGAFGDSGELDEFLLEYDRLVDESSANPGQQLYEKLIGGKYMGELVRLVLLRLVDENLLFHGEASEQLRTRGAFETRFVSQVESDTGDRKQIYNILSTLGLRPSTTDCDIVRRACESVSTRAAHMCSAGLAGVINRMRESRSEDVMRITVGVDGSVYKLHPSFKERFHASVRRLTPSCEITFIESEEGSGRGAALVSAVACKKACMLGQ
T1 sequence (Q14397 whole entry, looked up): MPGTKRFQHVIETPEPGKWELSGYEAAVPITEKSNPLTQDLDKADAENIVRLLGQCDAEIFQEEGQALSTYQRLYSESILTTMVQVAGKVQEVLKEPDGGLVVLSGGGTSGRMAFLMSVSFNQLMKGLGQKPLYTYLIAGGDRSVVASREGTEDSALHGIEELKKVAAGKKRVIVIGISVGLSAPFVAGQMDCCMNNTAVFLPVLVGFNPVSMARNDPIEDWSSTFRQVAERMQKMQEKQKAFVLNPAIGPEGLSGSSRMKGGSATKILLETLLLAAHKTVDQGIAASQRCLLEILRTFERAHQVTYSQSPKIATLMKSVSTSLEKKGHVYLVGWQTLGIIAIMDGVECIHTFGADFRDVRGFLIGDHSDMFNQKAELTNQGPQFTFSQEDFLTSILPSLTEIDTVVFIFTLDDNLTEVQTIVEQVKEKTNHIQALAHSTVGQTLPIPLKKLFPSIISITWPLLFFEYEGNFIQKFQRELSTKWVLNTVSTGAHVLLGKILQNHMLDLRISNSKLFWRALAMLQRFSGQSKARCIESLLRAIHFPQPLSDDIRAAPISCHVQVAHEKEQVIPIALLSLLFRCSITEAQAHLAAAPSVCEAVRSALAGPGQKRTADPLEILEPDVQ

Row | SMILES | Potency [1] | Potency [2] | Potency [3] | max response [4] | max response [5] | Potency [6] | Potency [7] | Potency [8] | Potency [9] | Potency [10]
1 | NC(=O)c1ccccc1 | inactive | inactive | inactive | -3.76% | -1.67% | inactive | inactive | inactive | inactive | inactive
2 | CC[C@H](NC(=O)c1c(C)c(-c2ccccc2)nc2ccccc12)c1ccccc1 | inactive | inactive |  | 5.87% |  |  | inactive | inactive |  | inactive
3 | C[C@H](O)C(=O)C1=Nc2c(nc(N)[nH]c2=O)NC1 | inactive |  | inactive | 13.3% |  |  | inactive | inactive | inactive | inactive
4 | O=C1C2C=CC=CC2=NC(=S)N1CCN1CCC(=C(c2ccc(F)cc2)c2ccc(F)cc2)CC1 (centres undefined) | inactive | inactive | inactive | 2.83% |  |  | inactive |  | inactive | inactive
5 | Nc1ccc(CCNc2ncnc3c2ncn3C2OC(CO)C(O)C2O)cc1 (centres undefined) | inactive | inactive | inactive | 12.3% |  |  | inactive | inactive | inactive | inactive
6 | COc1ccc(-c2ccc(N)[n+](CCCC(=O)O)n2)cc1 | inactive | inactive | inactive | 23.8% |  |  | inactive | inactive | inactive | inactive
7 | NC1(C(=O)O)CCc2cc(C(=O)O)ccc21 (centres undefined) | inactive | inactive | inactive | 9.78% |  |  | inactive | inactive | inactive | inactive
8 | CC1=C(C(=O)O)N2C(=O)[C@@H](NC(=O)C(N)C3=CCC=CC3)[C@H]2SC1 (some centres undefined) | inactive | inactive | inactive | 5.72% |  |  | inactive | inactive | inactive | inactive
9 | CCCCCCC/C=C\CCCCCCCCC(=O)O | inactive | inactive | inactive | 37.6% |  |  | inactive | inactive | inactive | inactive
10 | CN(C)CCC(c1ccc(Br)cc1)c1ccccn1 (centres undefined) | inactive |  | inactive |  |  |  | inactive | inactive | inactive | 
11 | NC(N)=NC(N)=Nc1cccc(Cl)c1 | inactive | inactive | inactive | 35.4% |  |  | inactive | inactive | inactive | inactive
12 | N[C@@H](Cc1ccc(O)c(I)c1)C(=O)O | inactive | inactive | inactive | 31.3% |  |  | inactive | inactive |  | inactive
13 | Oc1ccc(/C=C/c2ccc(/C=C/c3ccc(O)cc3)c(Br)c2)cc1 | inactive | inactive | inactive |  |  |  | inactive | inactive |  | inactive
14 | NC(N)=[N+]1CCc2ccccc2C1 | inactive | inactive | inactive | -3.89% |  |  | inactive | inactive | inactive | inactive
15 | O=C(O)/C=C/c1ccc(O)c(O)c1 | inactive | inactive | inactive | 8.93% |  |  | inactive | inactive |  | inactive
16 | N[C@@H](CS(=O)O)C(=O)O | inactive | inactive | inactive | 27.3% |  |  | inactive | inactive | inactive | inactive
17 | CC1CCN(CC[C@H]2CCCN2S(=O)(=O)c2cccc(O)c2)CC1 | inactive | inactive | inactive | 10.9% |  |  | inactive | inactive | inactive | inactive
18 | [N-]=[N+]=Nc1ccc(C(=O)CSC[C@H](NC(=O)CC[C@H](N)C(=O)O)C(=O)NCC(=O)O)cc1 |  | inactive | inactive | 27% |  |  | inactive | inactive | inactive | inactive

Row | SMILES | Potency [1] | Potency [2] | Potency [3] | max response [4] | max response [5] | Potency [6] | Potency [7] | Potency [8] | Potency [9] | Potency [10]
19 | CC(N)(Cc1ccc(O)cc1)C(=O)O (centres undefined) | inactive | inactive | inactive | -28.2% |  |  | inactive |  | inactive | inactive
20 | NC1(C(=O)O)CC1 |  | inactive | inactive | 4.84% |  |  | inactive |  | inactive | inactive
21 | O=C(N[C@@H](Cc1ccccc1)C(=O)CCl)OCc1ccccc1 | inactive | inactive | inactive |  |  |  | inactive | 3.29 µM (active) | 10.7 µM (active) | 4.14 µM (active)
22 | Nc1nc2[nH]c(=O)cnc2c(=O)[nH]1 | inactive | inactive | inactive | 4% |  |  | inactive | inactive | inactive | inactive
23 | C=CCNc1ncnc2ccc(Br)cc12 | inactive | inactive | inactive | 27.4% |  |  | inactive | inactive | inactive | inactive
24 | CCCn1c(=O)c2[nH]c(-c3ccc(S(=O)(=O)O)cc3)nc2n(CCC)c1=O | inactive | inactive | inactive | 27.3% |  |  | inactive |  | inactive | inactive
25 | COc1ccc2c(c1)CCC1C2CC[C@@]2(C)C1CC[C@@H]2NCCCCCCN1C(=O)C=CC1=O (some centres undefined) | inactive | inactive | inactive |  |  |  | inactive |  | inactive | inactive
26 | CC(/C=C/c1cccc(Oc2ccc(F)cc2)c1)N(O)C(N)=O (centres undefined) | inactive | inactive | inactive | 13.8% |  |  | inactive | inactive | inactive | inactive
27 | CCCCCCCCCCCCCCC[C@H](O)[C@H](N)CO | inactive | inactive | inactive |  |  |  | inactive | inactive |  | inactive
28 | O=C(O)C1CN(CCCP(=O)(O)O)CCN1 (centres undefined) | inactive | inactive | inactive | -7.29% |  |  | inactive |  | inactive | inactive
29 | O=c1[nH]c(=O)c2nc3ccccc3nc2[nH]1 | inactive | inactive | inactive |  |  |  | inactive | inactive | inactive | inactive
30 | Cn1ccnc1 | inactive |  |  | 14.7% |  |  | inactive | inactive |  | inactive
31 | O=C(O)C1=CCCNC1 | inactive | inactive | inactive | 15% |  |  | inactive |  | inactive | inactive
32 | Oc1ccc(Cn2cc[nH]c2=S)cc1 | inactive | inactive | inactive |  |  |  | inactive | inactive | inactive | inactive
33 | Fc1ccc(CN(C2=NCCN2)c2c(Cl)cccc2Cl)cc1 | inactive | inactive | inactive | -2.54% |  |  | inactive | inactive | inactive | inactive
34 | O=c1ccc2c(OCCCCc3ccccc3)c3ccoc3cc2o1 |  | inactive | inactive | 10.3% |  |  | inactive | inactive |  | inactive
35 | Nc1ccc(N2C(=O)c3ccccc3C2=O)c(Cl)c1 | inactive | inactive | inactive | 6.35% |  |  | inactive | inactive | inactive | inactive
36 | O=C(O)[C@H]1NCCC[C@H]1C(=O)O | inactive | inactive | inactive | 8.68% |  |  | inactive |  | inactive | inactive
